Measurements published in PubChem BioAssay (NCATS).
Records with an inconclusive call do not appear. Activity calls are given as the source filed them. Unless noted, calls come from the whole dose curve; as a rule, active = well fitted curve in the direction sought with a large enough effect; inconclusive = small, poorly fitted or top-dose-only effect, or another doubt; inactive = no such curve, though single readings can be large; an effect the other way counts as inactive or inconclusive.

Columns and labels:
[1] = AP1 Signaling Pathway (AID 357; active = well fitted curve in either direction with a large enough effect, not every such curve was filed as active;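 note: ME-180 reporter cells stimulated with EGF at its EC50 level; % is set by controls: 0 for no effect and ±100 for the full control effect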)
Procedure, shortened: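 Read-out was the 460nm/530nm emission ratio (excitation 405nm) after CCF4 loading for 2.5 hours at room temperature. Cells carried an AP-1-driven beta-lactamase reporter, were stimulated with EC50 EGF plus compound for 5 hours, and AC50 values came from titrations.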

[2] = target: Cytochrome P450 1A2 (Homo sapiens) (UniProt P05177); test: p450-cyp1a2 (AID 410; calls by dose curve;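 note: -100% = full effect of reference inhibitor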)
Sequence of Cytochrome P450 1A2 (Homo sapiens) (P05177 whole entry, looked up): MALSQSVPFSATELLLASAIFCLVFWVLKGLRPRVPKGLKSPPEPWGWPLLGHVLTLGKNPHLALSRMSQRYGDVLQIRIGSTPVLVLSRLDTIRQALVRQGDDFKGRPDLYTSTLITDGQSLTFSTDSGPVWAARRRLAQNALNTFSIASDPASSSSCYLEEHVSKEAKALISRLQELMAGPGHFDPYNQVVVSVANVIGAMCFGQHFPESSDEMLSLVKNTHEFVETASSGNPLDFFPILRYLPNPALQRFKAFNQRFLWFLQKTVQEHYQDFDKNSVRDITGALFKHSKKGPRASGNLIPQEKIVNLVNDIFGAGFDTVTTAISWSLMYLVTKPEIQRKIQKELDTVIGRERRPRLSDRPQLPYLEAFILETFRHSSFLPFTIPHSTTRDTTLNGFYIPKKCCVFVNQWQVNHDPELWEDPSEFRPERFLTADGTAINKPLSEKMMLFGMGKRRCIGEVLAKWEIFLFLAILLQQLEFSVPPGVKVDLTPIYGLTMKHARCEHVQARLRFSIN
Procedure, shortened: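 Inhibition was calculated relative to 57 uM furafylline (full inhibition). The reaction used human CYP1A2 at 20nM with Luciferin-ME at its Km, 100uM, driven by an NADPH-regenerating system for 60 min at room temperature.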

[3] = NFAT Signaling Pathway (AID 444; active = well fitted curve in either direction with a large enough effect, not every such curve was filed as active;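 note: carbachol stimulus at about its EC50 of 1 µM final; % is set by controls: 0 for no effect and ±100 for the full control effect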); conditions: Jurkat NFAT-bla M1, carbachol, beta-lactamase ratio, 5 h; at 17.2 µM (top of the series)
Procedure, shortened: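 Jurkat cells with NFAT-driven β-lactamase reporter and co-expressed M1 receptor, stimulated with carbachol (final 1 uM, ~EC50), compound titration, 5 h at 37 °C. CCF4 loaded 1 h at RT; 460/530 nm ratio gave %activity and AC50.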

[4] = target: 3',5'-cyclic-AMP phosphodiesterase 4B (Homo sapiens) (UniProt Q07343); test: qHTS Assay for Inhibitors of PDE-IV (AID 607; active = well fitted activation curve with a large enough effect in the main read-out, with a control signal flat, not every such curve was filed as active; note: % of control where 0% means no effect)
Sequence of 3',5'-cyclic-AMP phosphodiesterase 4B (Homo sapiens) (Q07343 whole entry, looked up): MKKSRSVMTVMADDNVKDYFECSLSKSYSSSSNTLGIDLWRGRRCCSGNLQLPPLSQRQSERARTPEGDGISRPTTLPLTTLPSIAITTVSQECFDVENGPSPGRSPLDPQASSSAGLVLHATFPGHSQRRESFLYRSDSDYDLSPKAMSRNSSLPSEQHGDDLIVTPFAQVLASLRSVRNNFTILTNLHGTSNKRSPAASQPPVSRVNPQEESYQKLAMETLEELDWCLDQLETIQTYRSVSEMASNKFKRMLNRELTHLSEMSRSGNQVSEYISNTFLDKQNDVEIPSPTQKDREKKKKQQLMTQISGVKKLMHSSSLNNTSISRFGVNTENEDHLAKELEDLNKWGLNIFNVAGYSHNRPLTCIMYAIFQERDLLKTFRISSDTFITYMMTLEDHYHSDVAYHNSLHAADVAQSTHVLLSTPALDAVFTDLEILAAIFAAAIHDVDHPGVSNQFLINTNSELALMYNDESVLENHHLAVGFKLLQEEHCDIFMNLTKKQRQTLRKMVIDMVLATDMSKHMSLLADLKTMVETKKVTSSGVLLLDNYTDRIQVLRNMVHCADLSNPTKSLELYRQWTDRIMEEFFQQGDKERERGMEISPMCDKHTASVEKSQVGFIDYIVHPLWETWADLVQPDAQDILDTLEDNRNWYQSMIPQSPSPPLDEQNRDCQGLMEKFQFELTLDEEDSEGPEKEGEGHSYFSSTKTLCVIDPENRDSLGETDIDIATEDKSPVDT
Procedure, shortened: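 Cell-based read-out of cAMP via a modified cyclic nucleotide-gated channel and membrane potential dye (535/590 nm) in HEK293 cells expressing PDE4 endogenously. Compounds tested up to 22.9 uM final; 100 uM RO 20-1724 reference.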

[5] = qHTS Assay for Lipid Storage Modulators (AID 1519; calls by dose curve); conditions: Drosophila S3 cells, BODIPY lipid droplet/cell ratio, laser cytometry, cells loaded with oleic acid; for activity change, negative = inhibition: at 25.7 µM (top of the series)
Procedure, shortened: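 Cells seeded at 5,000 per well were treated with compounds over a concentration series and loaded with oleic acid (400 uM, as added). Lipid droplet fluorescence (488 nm excitation, 500-530 nm channel) was read by laser-scanning cytometry and normalized to 20 uM Triacsin C.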

[6] = target: Ubiquitin carboxyl-terminal hydrolase 1 (Homo sapiens) (UniProt O94782); test: Inhibitors of USP1/UAF1: Pilot qHTS (AID 504865);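 note: rhodamine fluorescence freed from ubiquitin-rhodamine substrate followed over time; top concentration of the series differs between compounds; % is set by controls: 0 for no effect and ±100 for the full control effect; nearly all actives have a fitted effect of over 35% in size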
Sequence of Ubiquitin carboxyl-terminal hydrolase 1 (Homo sapiens) (O94782 whole entry, looked up): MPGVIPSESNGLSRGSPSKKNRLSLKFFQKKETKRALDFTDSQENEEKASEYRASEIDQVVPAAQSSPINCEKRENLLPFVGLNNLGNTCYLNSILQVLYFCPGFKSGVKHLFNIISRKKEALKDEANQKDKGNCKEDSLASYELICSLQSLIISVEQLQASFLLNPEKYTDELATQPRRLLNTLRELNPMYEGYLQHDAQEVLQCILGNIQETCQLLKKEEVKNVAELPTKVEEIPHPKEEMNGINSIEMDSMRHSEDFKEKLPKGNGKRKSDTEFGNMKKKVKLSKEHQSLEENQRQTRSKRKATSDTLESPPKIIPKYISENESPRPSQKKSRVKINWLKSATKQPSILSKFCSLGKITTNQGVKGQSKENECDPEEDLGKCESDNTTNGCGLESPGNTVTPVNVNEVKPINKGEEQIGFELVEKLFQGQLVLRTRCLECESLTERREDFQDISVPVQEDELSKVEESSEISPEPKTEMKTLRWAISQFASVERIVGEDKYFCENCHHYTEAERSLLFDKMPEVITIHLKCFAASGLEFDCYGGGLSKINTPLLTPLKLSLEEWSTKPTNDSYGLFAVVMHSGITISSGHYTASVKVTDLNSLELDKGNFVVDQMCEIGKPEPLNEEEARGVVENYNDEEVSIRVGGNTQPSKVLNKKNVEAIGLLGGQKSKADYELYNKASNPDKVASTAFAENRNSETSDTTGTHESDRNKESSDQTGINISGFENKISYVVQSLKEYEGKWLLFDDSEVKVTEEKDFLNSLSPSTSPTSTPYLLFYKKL
Procedure, shortened: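 1nM USP1/UAF1 + cpd, 15 min RT; start w/ Ub-Rho 150nM final; kinetic FL 480/540 nm, 6 reads q60 s. Buffer 50mM HEPES pH 7.8, 0.5mM EDTA, 1mM TCEP, 0.01% Tween-20, 0.1 mg/ml BSA.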

[7] = target: Glucocorticoid receptor (Homo sapiens) (UniProt P04150); test: GR-EFC Redistribution (AID 451; calls by dose curve; note: potency is the fitted concentration of half-maximal effect); conditions: CHO-K1 GR-EFC translocation, beta-gal luminescence, 2 h
Sequence of Glucocorticoid receptor (Homo sapiens) (P04150 whole entry, looked up, the tested form may be a part): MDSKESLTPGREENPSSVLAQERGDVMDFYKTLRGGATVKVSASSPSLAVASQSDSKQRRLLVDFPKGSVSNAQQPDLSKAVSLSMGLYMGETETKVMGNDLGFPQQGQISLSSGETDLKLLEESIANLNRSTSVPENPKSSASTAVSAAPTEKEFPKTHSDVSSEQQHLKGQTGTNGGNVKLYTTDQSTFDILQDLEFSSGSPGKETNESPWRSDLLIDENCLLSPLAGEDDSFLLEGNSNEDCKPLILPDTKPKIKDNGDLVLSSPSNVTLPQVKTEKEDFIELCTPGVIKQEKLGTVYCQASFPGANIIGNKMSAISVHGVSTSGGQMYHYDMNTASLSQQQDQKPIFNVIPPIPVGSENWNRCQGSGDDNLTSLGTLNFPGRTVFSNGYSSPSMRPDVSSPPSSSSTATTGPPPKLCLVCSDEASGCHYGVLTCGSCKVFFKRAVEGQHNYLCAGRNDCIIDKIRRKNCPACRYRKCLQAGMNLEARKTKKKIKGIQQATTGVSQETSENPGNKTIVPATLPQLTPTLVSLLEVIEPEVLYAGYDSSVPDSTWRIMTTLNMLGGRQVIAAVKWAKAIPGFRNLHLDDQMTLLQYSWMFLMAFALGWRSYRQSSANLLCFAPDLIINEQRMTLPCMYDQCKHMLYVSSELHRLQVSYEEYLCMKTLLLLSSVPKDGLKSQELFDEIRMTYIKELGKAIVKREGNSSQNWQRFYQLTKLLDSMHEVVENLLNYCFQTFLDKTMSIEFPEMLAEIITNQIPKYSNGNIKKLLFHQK
Procedure, shortened: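 CHO-K1 cells expressing nuclear EA and GR-ED fragments of b-gal; compounds titrated up to 46 uM final, 2 h at 37 C. GR nuclear translocation read as complemented b-gal luminescence after 1 h RT detection.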

[8] = target: Mitogen-activated protein kinase 10 (Mus musculus) (UniProt Q61831); test: JNK3 AlphaScreen Assay (AID 530; active = well fitted curve in either direction with a large enough effect, not every such curve was filed as active;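 note: kinase came from lysate of stimulated human HepG2 cells; signal reports phosphorylation of biotinylated GST-cJun 1-79 at Ser73 with 10 µM ATP; % is set by controls: 0 for no effect and ±100 for the full control effect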)
Procedure, shortened: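 qHTS format: compounds tested as titrations against IL-1beta/TNF-alpha-activated HepG2 lysate JNK3 with biotin-GST-cJun substrate and 10 uM ATP at room temperature. Loss of anti-phospho-cJun AlphaScreen signal indicates inhibition.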

[9] = Stat Signaling Pathway (AID 446; active = well fitted curve in either direction with a large enough effect, not every such curve was filed as active;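 note: ME-180 cervical cancer cells given 40 pM IL-6 alongside compound; SIE-controlled beta-lactamase reporter measured as 460/530 nm FRET emission ratio; % is set by controls: 0 for no effect and ±100 for the full control effect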)
Procedure, shortened: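 Reporter line: ME-180 cervical carcinoma, SIE-beta-lactamase. Treatment: compound with 40 pM IL-6, 5 hrs, 37 C, in low-serum OPTI-MEM with 10 mM HEPES pH 7.3. Detection: 460/530 nm fluorescence.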

[10] = target: Glucocorticoid receptor (Homo sapiens) (UniProt P04150); test: GR-GFP Redistribution (AID 450;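 active = compounds whose dose series gives a full or clear partial fitted curve of increased nuclear translocation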; note: potency is the fitted concentration of half-maximal effect); conditions: U2OS GR-GFP nuclear translocation, laser cytometry, 2 h
[11] = target: ATP-dependent 6-phosphofructokinase (Trypanosoma brucei brucei) (UniProt O15648); test: qHTS Assay to Find Inhibitors of T. brucei phosphofructokinase: hit validation (AID 492961); note: % is set by controls: 0 for no effect and ±100 for the full control effect
Sequence of ATP-dependent 6-phosphofructokinase (Trypanosoma brucei brucei) (O15648 whole entry, looked up): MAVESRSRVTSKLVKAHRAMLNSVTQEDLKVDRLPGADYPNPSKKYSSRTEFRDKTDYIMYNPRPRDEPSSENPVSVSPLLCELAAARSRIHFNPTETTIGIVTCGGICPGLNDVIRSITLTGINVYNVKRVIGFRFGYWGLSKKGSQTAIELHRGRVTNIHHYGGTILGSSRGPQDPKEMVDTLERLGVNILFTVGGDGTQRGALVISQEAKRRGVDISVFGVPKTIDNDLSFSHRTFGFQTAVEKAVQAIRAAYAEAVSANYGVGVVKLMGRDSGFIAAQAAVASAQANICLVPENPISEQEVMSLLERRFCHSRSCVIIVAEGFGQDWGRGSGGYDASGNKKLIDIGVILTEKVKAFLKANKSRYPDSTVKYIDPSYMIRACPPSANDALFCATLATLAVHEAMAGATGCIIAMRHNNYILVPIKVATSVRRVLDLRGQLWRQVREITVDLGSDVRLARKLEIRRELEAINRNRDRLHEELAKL
Procedure, shortened: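 Luminescence from ADP-Glo reports ADP generated as T. brucei PFK (1.25 nM) phosphorylates 0.5 mM fructose-6-phosphate using 0.1 mM ATP. Reactions ran 45 min at room temperature, pH 8.0.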

[12] = target: Luciferin 4-monooxygenase (Photinus pyralis) (UniProt P08659); test: Biochemical firefly luciferase enzyme assay for NPC (AID 624030);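 note: purified P. pyralis luciferase at 10 nM with luciferin and ATP substrate; 0% = DMSO and -100% = full luciferase inhibition by PTC124 control; nearly all actives have a fitted effect of over 70% in size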
Sequence of Luciferin 4-monooxygenase (Photinus pyralis) (P08659 whole entry, looked up): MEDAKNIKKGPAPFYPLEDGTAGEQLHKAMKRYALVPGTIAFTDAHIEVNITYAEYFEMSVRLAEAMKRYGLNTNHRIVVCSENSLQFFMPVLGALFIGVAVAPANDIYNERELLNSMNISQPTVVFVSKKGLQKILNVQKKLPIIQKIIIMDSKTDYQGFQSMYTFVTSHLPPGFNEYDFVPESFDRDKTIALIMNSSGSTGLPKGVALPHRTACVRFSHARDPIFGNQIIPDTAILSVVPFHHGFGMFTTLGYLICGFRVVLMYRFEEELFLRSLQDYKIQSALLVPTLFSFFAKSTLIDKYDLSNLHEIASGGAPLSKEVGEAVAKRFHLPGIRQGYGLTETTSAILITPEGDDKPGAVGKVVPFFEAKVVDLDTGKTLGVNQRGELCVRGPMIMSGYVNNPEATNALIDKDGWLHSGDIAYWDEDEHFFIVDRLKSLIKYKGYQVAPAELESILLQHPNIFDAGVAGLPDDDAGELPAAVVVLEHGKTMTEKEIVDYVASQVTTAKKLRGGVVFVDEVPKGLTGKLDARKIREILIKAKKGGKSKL
Procedure, shortened: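 Purified P. pyralis luciferase at 10 nM in 50 mM Tris Acetate (final), luminescence read within 5 minutes of enzyme addition to compounds. Activity normalised to PTC124 versus DMSO; concentration-response curves classed by r2, magnitude and activity.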

[13] = qHTS profiling for inhibitors of Plasmodium falciparum proliferation (AID 504749);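 note: 0% = DMSO vehicle and full inhibition = artemisinin control; nearly all actives have a fitted effect of over 60% in size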; conditions: P. falciparum in erythrocytes, SYBR Green DNA, 72 h, at 12.8 µM (top of the series)
Procedure, shortened: (§1)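 Readout was DNA-dye fluorescence from lysed cultures, ex 485/em 535 nm. Parasitized red cells had grown 72 h with compound; data scaled between 0.29 uM artemisinin and DMSO wells and corrected using vehicle-only plates.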

C2A = test: as above; conditions: P. falciparum in erythrocytes, SYBR Green DNA, 72 h; series mostly up to 28.7 µM
Procedure, shortened: as §1

CP217 = test: as above; conditions: P. falciparum in erythrocytes, SYBR Green DNA, 72 h; series mostly up to 28.7 µM
Procedure, shortened: as §1

CP252 = test: as above; conditions: P. falciparum in erythrocytes, SYBR Green DNA, 72 h; series mostly up to 12.8 µM
Procedure, shortened: as §1

CP256 = test: as above; conditions: P. falciparum in erythrocytes, SYBR Green DNA, 72 h; series mostly up to 28.7 µM
Procedure, shortened: as §1

CP262 = test: as above; conditions: P. falciparum in erythrocytes, SYBR Green DNA, 72 h; series mostly up to 28.7 µM
Procedure, shortened: as §1

[14] = measured here: cell count channel max response
[15] = measured here: lipid channel max response

CCN1C[C@@]2(COC)[C@H]3[C@@H](OC)[C@H]4C1[C@@]3([C@H](OC)C[C@@H]2O)[C@H]1C[C@@]2(O)[C@@H](OC(=O)c3ccccc3)[C@@H]1[C@@]4(OC(C)=O)[C@H](O)[C@@H]2OC
-0.649%: max response [5, 15]
-0.297%: max response [5, 14]
inactive: outcome [1] | Potency [2] | activity change, negative = inhibition [3] -22.7% | Potency [4] | activity change, negative = inhibition [5] -1.64% | Potency [6]

CC[C@H]1CN2CC[C@@H]1C[C@H]2[C@@H](O)c1ccnc2ccc(OC)cc12
-1.96%: max response [5, 14]
inactive: outcome [1] | Potency [2] | activity change, negative = inhibition [3] -20.4% | Potency [7] > 20.6 µM | outcome [8] | activity change, negative = inhibition [5] -3.88%
-5.46%: max response [5, 15]

CO[C@H]1C=C2CCN(C)[C@@H]2[C@@H]2c3cc4c(cc3C(=O)O[C@H]21)OCO4
-13.3%: max response [5, 14]
-11.4%: max response [5, 15]
inactive: outcome [1] | activity change, negative = inhibition [3] 8.91% | outcome [9] | Potency [10] > 20.6 µM | Potency [7] > 20.6 µM | Potency [4] | activity change, negative = inhibition [5] 0.781% | Potency [6]

COc1cc(C(=O)OC2C[C@H]3CC[C@@H](C2)N3C)ccc1O (stereo partly drawn)
inactive: outcome [1] | Potency [2] | outcome [9] | Potency [7] > 20.6 µM | outcome [8] | Potency [4] | activity change, negative = inhibition [5] 2.65% | Potency [6]
-27.3%: max response [5, 15]
-32.4%: max response [5, 14]

C[C@H]1CC[C@@H]2[C@@H](C)C(=O)O[C@H]3O[C@@]4(C)CC[C@H]1[C@@]32OO4
-15%: max response [5, 15]
inactive: outcome [1] | activity change, negative = inhibition [3] -0.23% | outcome [9] | Potency [10] > 20.6 µM | Potency [7] > 20.6 µM | outcome [8] | Potency [4] | activity change, negative = inhibition [5] -3.8% | Potency [6]
-10.2%: max response [5, 14]

CC[C@]1(c2cccc(O)c2)CCCCN(C)C1
-11.2%: max response [5, 15]
-13.2%: max response [5, 14]
inactive: outcome [1] | Potency [2] | outcome [9] | Potency [10] > 20.6 µM | Potency [7] > 20.6 µM | Potency [4] | activity change, negative = inhibition [5] -0.585% | Potency [11] | Potency [6] | Potency [12] | activity, negative = inhibition ([13]; parasite line A) -7.81% | Potency (C2A) | Potency (CP217) | Potency (CP252) | Potency (CP256) | Potency (CP262)

NCC[C@H](O)C(=O)N[C@H]1C[C@@H](N)[C@@H](O[C@H]2O[C@@H](CN)[C@@H](O)[C@@H](O)[C@@H]2N)[C@@H](O[C@H]2O[C@@H](CO)[C@@H](O)[C@@H]2O)[C@@H]1O
inactive: outcome [1] | activity change, negative = inhibition [3] -14.8% | outcome [9] | outcome [8] | Potency [4] | activity change, negative = inhibition [5] -3.44% | Potency [11] | Potency [6] | Potency [12] | activity, negative = inhibition ([13]; parasite line A) 12.6% | activity, negative = inhibition ([13]; parasite line B) 8.36% | Potency (C2A) | Potency (CP217) | Potency (CP252) | Potency (CP256) | Potency (CP262)
-13.9%: max response [5, 15]
-10.6%: max response [5, 14]
